The values below come from PubChem BioAssay.

A short description of assay [1]: inhibitors of TNFa-induced NFkB p65 translocation, primary screen, imaging, HUVEC, MLSMR starter and 10KST1 sets (AID 438;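 active means inhibition above 20% together with a positive visual image hit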;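 further: compound added about 3h40 before a 20 min TNFalpha stimulation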;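 on inhibition: signal is the nuclear over cytoplasmic p65 intensity ratio per well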). As to conditions: HUVEC TNFa-induced p65 nuclear translocation; cell count: measured here: nuclei count (cytotoxicity indicator), at 2.08 µM; inhibition: at 2 µM, stronger effect = higher value, 0% TNFa-plus-vehicle, 100% no-TNFa wells.
A short description of assay [2]: inhibitors of mutant huntingtin aggregation, primary screen, imaging, exon1htt(103Q)mCFP cells, high-content imaging (AID 483;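 active means visual image review flags a hit and inhibition of aggregation exceeds 20%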;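 further: compound exposure lasted 3 days before fixation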;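 on nuclei count: percent of the per-plate median nuclei count of sample wells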). Particulars: exon1htt(103Q)mCFP cell line, aggregate imaging, at 2 µM; inhibition of aggregation: stronger effect = higher value; nuclei count: measured here: cell count, toxicity.
A short description of assay [3]: inhibitors of E-selectin induction by TNFa, primary screen, imaging, HUVEC, immunofluorescence, MLSMR starter and 10KST1 sets (AID 487;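 active means visually confirmed hit in the image check and inhibition above 20%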;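 on inhibition: signal is fraction of cell area covered by stained E-selectin grains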;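 on nuclei count: 100% = median nuclei count of all wells on the same plate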). Particulars: HUVEC TNFalpha-induced E-selectin immunofluorescence imaging, at 2 µM; inhibition: stronger effect = higher value; nuclei count: measured here: cell number, toxicity.
Assay [4] addresses Voltage-gated potassium channel subunit beta-2 (Rattus norvegicus) (UniProt P62483). The assay is described as follows: KvBeta enzyme negative modulators, primary screen, biochemical, NADPH fluorescence (AID 622;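 active means fluorescence slope higher than the sample average by over 3 SD, cut at about -0.22 in these data, passing the limit was not always enough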;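 further: slope of raw intensity against log time taken from 70 to 1610 s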). As to conditions: recombinant KvBeta, 4-cyanobenzaldehyde reduction, at 10 µM, stronger effect = higher value.
For assay [5] the target is unchanged. The assay is described as follows: KvBeta positive modulators, primary screen, biochemical, NADPH fluorescence (AID 623;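 active means NADPH fluorescence slope more negative than the mean of all samples by about 3 SD, 99.7% confidence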;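 further: fluorescence intensity change per second fitted from 20 to 320 s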). Particulars: Recombinant KvBeta, NADPH fluorescence decrease slope, 10 min; at 10 µM; stronger effect = lower value.
For assay [6], the target named is Alpha-2C adrenergic receptor (Homo sapiens) (UniProt P18825). The assay is described as follows: modulators of alpha2C/GIRK thallium flux, primary screen, cell-based, HEK293 alpha2C/GIRK1/2 (AID 624).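 Further: slope of fluorescence ratio to pre-addition baseline per second over 15 to 24 s.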 As to conditions: thallium flux BTC fluorescence, at 10 µM, actives lie on both sides.
Assay [7] can be described thus: inhibitors of Sendai virus-induced IRF3 signaling, primary screen, TLR/RLR signaling modifier project, cell-based, Sendai virus stimulus, luciferase, 10K MLSCN set (AID 602276;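 active means inhibition at or above 50% at 10 µM; inactive means inhibition below 50%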;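 further: firefly luciferase from ISG56 promoter only with Renilla not read in this screen; 0% = Sendai virus plus DMSO and 100% = medium plus DMSO without virus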). Particulars: HEK293 RL24 IRF3 luciferase reporter, at 10 µM, stronger effect = higher value.
Assay [8] is described as follows: inhibitors of poly I:C-induced TLR3 signaling, primary screen, cell-based, poly I:C stimulus, luciferase, 10K MLSCN set (AID 602277;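 active means inhibition of the reporter signal at or above 50%; inactive means inhibition below 50%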). As to conditions: HEK293-TLR3 RL24 IRF3 luciferase reporter, at 10 µM, stronger effect = higher value.

Activity calls are given as the source filed them.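 How the source made its calls, unless noted: active means fluorescence slope after compound addition differing from the mean of all screened samples at 99.7% confidence, in either direction; inactive means the rest.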

Chain of Alpha-2C adrenergic receptor (Homo sapiens) (P18825 whole entry, looked up): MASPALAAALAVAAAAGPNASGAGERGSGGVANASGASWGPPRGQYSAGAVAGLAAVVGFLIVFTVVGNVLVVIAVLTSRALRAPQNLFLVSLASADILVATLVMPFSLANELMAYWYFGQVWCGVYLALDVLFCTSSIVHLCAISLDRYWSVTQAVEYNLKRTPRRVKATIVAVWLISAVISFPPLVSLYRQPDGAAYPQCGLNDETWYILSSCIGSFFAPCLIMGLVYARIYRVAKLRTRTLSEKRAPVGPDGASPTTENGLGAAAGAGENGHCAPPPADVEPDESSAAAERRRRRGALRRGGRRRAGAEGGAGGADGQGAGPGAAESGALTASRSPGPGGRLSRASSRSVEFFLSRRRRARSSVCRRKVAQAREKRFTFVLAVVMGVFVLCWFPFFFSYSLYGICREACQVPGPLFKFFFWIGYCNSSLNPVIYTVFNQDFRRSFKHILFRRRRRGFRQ
Chain of Voltage-gated potassium channel subunit beta-2 (Rattus norvegicus) (P62483 whole entry, looked up): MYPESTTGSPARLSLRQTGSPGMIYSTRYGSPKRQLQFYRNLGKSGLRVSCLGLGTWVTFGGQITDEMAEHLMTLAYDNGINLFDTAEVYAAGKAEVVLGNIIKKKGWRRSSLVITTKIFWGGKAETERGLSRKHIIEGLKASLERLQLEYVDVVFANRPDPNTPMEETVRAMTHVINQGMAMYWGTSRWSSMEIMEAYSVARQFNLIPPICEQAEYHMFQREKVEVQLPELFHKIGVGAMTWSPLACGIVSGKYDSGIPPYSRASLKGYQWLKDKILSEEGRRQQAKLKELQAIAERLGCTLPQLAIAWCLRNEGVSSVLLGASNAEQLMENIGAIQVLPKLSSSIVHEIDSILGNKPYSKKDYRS

`CC(C)(C)n1nnnc1C(c1ccccc1)N1CCc2ccccc2C1` (stereo not given): in assay [1], the cell count stood at 481. The inhibition in assay [1] was 2.9% (inactive); in assay [3] it was 11.4% (inactive); in assay [7], 20.4% (inactive); in assay [8] it was 30.1% (inactive). The inhibition of aggregation in assay [2] is 16% (inactive). For the same compound, the nuclei count in assay [2] came to 115%; in assay [3] it was 110%. Further, in assay [4], the fluorescence slope is -0.48 (inactive). Moreover, the NADPH fluorescence slope in assay [5] is -0.000258 (inactive). Also, the slope in assay [6] was 0.00496 (inactive).

`Cc1cc(C)c(NC(=O)C2CSCCS2)c(C)c1` (stereo not given): the cell count in assay [1] worked out at 484. Besides, the inhibition in assay [1] is 4.7% (inactive); in assay [3], -55.7% (inactive); in assay [7] it was -3.4% (inactive); in assay [8], -35.7% (inactive). Also, the inhibition of aggregation in assay [2] is 23.2% (inactive). The nuclei count in assay [2] is 96%; in assay [3], 111%. Further, in assay [4], the fluorescence slope is -0.392 (inactive). Moreover, the NADPH fluorescence slope in assay [5] is -6.2e-05 (inactive). Moreover, the slope in assay [6] is 0.00428 (inactive).

Regarding `O=C(NCCCCNC(=O)c1cccnc1)c1cccnc1`, the cell count in assay [1] came to 514. The inhibition in assay [1] was 10.1% (inactive); in assay [3], -31.4% (inactive); in assay [7], 13.9% (inactive); in assay [8], 26.9% (inactive). In addition, in assay [2], the inhibition of aggregation was 8.2% (inactive). The nuclei count in assay [2] stood at 99.6%; in assay [3], 116%. Moreover, the fluorescence slope in assay [4] was -0.64 (inactive). The NADPH fluorescence slope in assay [5] was 3.6e-05 (inactive). In assay [6], the slope was 0.00666 (inactive).

Take `O=S(=O)(Cc1ccccc1)N1CCCCCC1`: the cell count in assay [1] is 451. Also, the inhibition was 5.2% (inactive) in assay [1], -42.3% (inactive) in assay [3], -4.29% (inactive) in assay [7] and 4.76% (inactive) in assay [8]. Also, in assay [2], the inhibition of aggregation is -1% (inactive). Besides, the nuclei count in assay [2] is 91%; in assay [3], 103%. The fluorescence slope in assay [4] was -0.497 (inactive). In addition, the NADPH fluorescence slope in assay [5] was -5.8e-05 (inactive). Also, in assay [6], the slope was 0.00613 (inactive).

In the case of `CCN=C1SC(CC(=O)Nc2ccccc2OCC)C(=O)N1CC` (stereo not given), the cell count in assay [1] is 613. Besides, the inhibition in assay [1] is -14.1% (inactive); in assay [3], 0.9% (inactive); in assay [7], 12.4% (inactive); in assay [8] it was 20.8% (inactive). Moreover, in assay [2], the inhibition of aggregation was -12.5% (inactive). For the same compound, the values for the nuclei count in assay [2] and in assay [3] were 100% and 92.3%, respectively. The fluorescence slope in assay [4] was -0.488 (inactive). In addition, in assay [5], the NADPH fluorescence slope is -3.2e-05 (inactive). For the same compound, in assay [6], the slope is 0.00493 (inactive).

On to `N#CC1=C(N)OC(c2ccccc2)=C(C#N)C1c1ccc2c(c1)OCO2` (stereo not given), for which, in assay [1], the cell count is 609. For the same compound, the inhibition in assay [1] is -19.6% (inactive); in assay [3], 29.2% (inactive); in assay [7] it was -16.2% (inactive); in assay [8] it was 10.8% (inactive). For the same compound, the inhibition of aggregation in assay [2] is 6% (inactive). In addition, the nuclei count in assay [2] turned out to be 112%; in assay [3] it was 96.1%. Besides, the fluorescence slope in assay [4] was -0.482 (inactive). Moreover, the NADPH fluorescence slope in assay [5] is -9.1e-05 (inactive). Besides, the slope in assay [6] is 0.00651 (inactive).

For `CC(=O)NC(CCS(C)(=O)=O)C(=O)Nc1cccc(C)c1` (stereo not given), the cell count in assay [1] worked out at 600. Also, the inhibition in assay [1] is 8.7% (inactive); in assay [3] it was 21.6% (inactive); in assay [7] it was -14.8% (inactive); in assay [8], -1.13% (inactive). For the same compound, the inhibition of aggregation in assay [2] was 2.5% (inactive). The nuclei count in assay [2] turned out to be 110%; in assay [3], 95.7%. The fluorescence slope in assay [4] was -0.579 (inactive). Moreover, in assay [5], the NADPH fluorescence slope is 1.1e-05 (inactive). Further, the slope in assay [6] is 0.00598 (inactive).

As to `COC(=O)c1c(C#N)c(N)nc2c1CCC2`, the cell count in assay [1] was determined as 474. The inhibition was -0.6% (inactive) in assay [1], 33.1% (inactive) in assay [3], 9.2% (inactive) in assay [7] and 8.56% (inactive) in assay [8]. Further, in assay [2], the inhibition of aggregation is 18.2% (inactive). Besides, the nuclei count in assay [2] was determined as 80.9%; in assay [3], 92.6%. In addition, the fluorescence slope in assay [4] was -0.00808 (active). Also, the NADPH fluorescence slope in assay [5] was -2e-06 (inactive). In assay [6], the slope is 0.00834 (inactive).

As for `CCCCn1c(NC(=O)CC)c(C#N)c2nc3ccccc3nc21`, the cell count in assay [1] was found to be 273. Further, the inhibition in assay [1] was -0.9% (inactive); in assay [3], 45.9% (inactive); in assay [7] it was 16.1% (inactive); in assay [8] it was 9.45% (inactive). In addition, the inhibition of aggregation in assay [2] is 31.7% (inactive). The values for the nuclei count in assay [2] and in assay [3] were 80.6% and 64.7%, respectively. The fluorescence slope in assay [4] is -0.0219 (inactive). Further, the NADPH fluorescence slope in assay [5] was -1.3e-05 (inactive). Moreover, in assay [6], the slope was 0.00421 (inactive).

Consider `O=C(CN1CCN(c2ccccn2)CC1)N1c2ccccc2CCc2ccccc21`, for which, in assay [1], the cell count is 568. In addition, the inhibition is 3.3% (inactive) in assay [1], 46.8% (inactive) in assay [3], 13% (inactive) in assay [7] and 15.9% (inactive) in assay [8]. Moreover, in assay [2], the inhibition of aggregation is -0.5% (inactive). Further, the nuclei count stood at 103% in assay [2] and 99.5% in assay [3]. In addition, the fluorescence slope in assay [4] was -0.341 (inactive). In addition, in assay [5], the NADPH fluorescence slope is -5.2e-05 (inactive). The slope in assay [6] is 0.0046 (inactive).

Turning to `CCCCCn1c(CCNC(=O)CCC)nc2ccccc21`, the cell count in assay [1] was 635. The inhibition in assay [1] is 3.4% (inactive); in assay [3], -30.5% (inactive); in assay [7] it was 10.2% (inactive); in assay [8], 40.2% (inactive). The inhibition of aggregation in assay [2] is -4.9% (inactive). The figures for the nuclei count in assay [2] and in assay [3] were 55% and 104%, respectively. The fluorescence slope in assay [4] was -0.552 (inactive). For the same compound, in assay [5], the NADPH fluorescence slope is -4.5e-05 (inactive). The slope in assay [6] is 0.00652 (inactive).

For `CCOC(=O)c1ccccc1NC1c2ccccc2C(=O)N1C1CCN(C(=O)OCC)CC1` (stereo not given), the cell count in assay [1] was 548. Besides, the inhibition in assay [1] was -9.7% (inactive); in assay [3], -10.1% (inactive); in assay [7], 14.7% (inactive); in assay [8] it was 38.1% (inactive). The inhibition of aggregation in assay [2] was -12% (inactive). Besides, the nuclei count in assay [2] was determined as 65.3%; in assay [3], 109%. The fluorescence slope in assay [4] is -0.463 (inactive). The NADPH fluorescence slope in assay [5] is -3.3e-05 (inactive). In assay [6], the slope is 0.00667 (inactive).

On to `CCC(C)(C)NC(=O)C(c1ccco1)N(C(=O)Cn1nnc2ccccc21)c1ccc2c(c1)OCO2` (stereo not given), for which, in assay [1], the cell count turned out to be 497. Further, the inhibition in assay [1] was -25% (inactive); in assay [3], -10.4% (inactive); in assay [7], 14.6% (inactive); in assay [8], 21% (inactive). Also, the inhibition of aggregation in assay [2] is 14.5% (inactive). Besides, the values for the nuclei count in assay [2] and in assay [3] were 86% and 102%, respectively. Further, the fluorescence slope in assay [4] is -0.522 (inactive). Moreover, the NADPH fluorescence slope in assay [5] was -2e-05 (inactive). In assay [6], the slope was 0.00407 (inactive).

Turning to `C/C=C(\C)c1nnc(NC(=O)C(C)C)s1`, the cell count in assay [1] worked out at 382. Further, the inhibition in assay [1] is -29% (inactive); in assay [3], -50.6% (inactive); in assay [7], -13.7% (inactive); in assay [8], -7.26% (inactive). Also, in assay [2], the inhibition of aggregation was -12.2% (inactive). Moreover, the results for the nuclei count in assay [2] and in assay [3] were 98.7% and 95.4%, respectively. The fluorescence slope in assay [4] is -0.474 (inactive). For the same compound, in assay [5], the NADPH fluorescence slope was 2.8e-06 (inactive). For the same compound, the slope in assay [6] is 0.00558 (inactive).

Regarding `COc1cccc(-n2c(SCC(=O)Nc3cc(C)on3)nc3c([nH]c4ccccc43)c2=O)c1`, in assay [1], the cell count worked out at 600. Also, the inhibition in assay [1] is 8% (inactive); in assay [3], -41% (inactive); in assay [7], 24% (inactive); in assay [8] it was 28.7% (inactive). For the same compound, the inhibition of aggregation in assay [2] is -10.2% (inactive). Besides, the nuclei count in assay [2] is 89.7%; in assay [3], 118%. The fluorescence slope in assay [4] is -0.539 (inactive). The NADPH fluorescence slope in assay [5] was -7.7e-06 (inactive). Further, the slope in assay [6] is 0.00757 (inactive).

In general, inhibition refers to the drop in the measured response relative to a control, in per cent.
